According to publication PMC5540273 (PLoS ONE, 2017):
Several values for one entry are separate records, joined by “and”; a condition that tells them apart may be missing. Equal entries are not always repeated. Where two headings read alike, the source gives them in different places.

Columns and labels:
Conditions in all cases: concentration: 1 μM, replicates: in singlicate, n = 1
VPS34 = test system: T1, VPS34
T1 construct: gene PIK3C3

VRK2 = test system: VRK2
WEE1 = test system: WEE1
WEE2 = test system: WEE2
WNK1 = test system: WNK1
WNK2 = test system: WNK2
WNK3 = test system: WNK3
WNK4 = test system: WNK4
YANK1 = test system: T2, YANK1
T2 construct: gene STK32A

YANK2 = test system: T3, YANK2
T3 construct: gene STK32B
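Note: KINOMEscan kinase panel screen.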

Row | SMILES | %Inh (VPS34) | %Inh (VRK2) | %Inh (WEE1) | %Inh (WEE2) | %Inh (WNK1) | %Inh (WNK2) | %Inh (WNK3) | %Inh (WNK4) | %Inh (YANK1) | %Inh (YANK2) | %Inh (VPS34; 1 µM) | %Inh (WEE2; 1 µM) | %Inh (WNK1; 1 µM) | %Inh (WNK3; 1 µM) | %Inh (WNK4; 1 µM) | %Inh (YANK1; 1 µM) | %Inh (YANK2; 1 µM) | %Inh (VRK2; 1 µM) | %Inh (WEE1; 1 µM) | %Inh (WNK2; 1 µM)
1 | c1ccc(-c2n[nH]cc2-c2ccnc3ccccc23)nc1 [GW271431] | 20% | 0% | 9% | 2% | 7% | 11% | 15% | 0% | 19% | 4% | – | – | – | – | – | – | – | – | – | –
2 | CC(=O)Nc1ccc(COc2ccc(Nc3ccnc4cc(-c5ccccn5)ccc34)cc2)cc1.Cl [GW440148] | 0% | 0% | 18% | 0% | 10% | 9% | 21% | 83% | 6% | 2% | – | – | – | – | – | – | – | – | – | –
3 | CN1c2ccc(CNc3ccc(F)cc3)cc2-c2c(cnn2C)S1(=O)=O | 0% | 0% | 2% | 0% | 0% | 0% | 1% | 0% | 0% | 0% | – | – | – | – | – | – | – | – | – | –
4 | CNc1ncnc2[nH]ncc12 [SKF-18355] | 30% | 10% | 5% | 0% | 0% | 0% | 12% | 0% | 0% | 9% | – | – | – | – | – | – | – | – | – | –
5 | Cc1cn2c(=O)cc(N3CCOCC3)nc2n1Cc1cccc(Cl)c1Cl [GSK2334006] | 96.7% | 0% | 20% | 16% | 0% | 19% | 27% | 0% | 23% | 0% | – | – | – | – | – | – | – | – | – | –
6 | N#Cc1ccc(-c2cc(-c3c[nH]nc3-c3ccccn3)ccn2)cc1 [GW693028] | 0% | 13% | 2% | 0% | 7% | 15% | 30% | 30% | 15% | 7% | – | – | – | – | – | – | – | – | – | –
7 | CCc1nc(-c2cccc(C)c2)c(-c2ccnc(NCc3ccccc3)c2)s1 | 3% | 0% | 0% | 25% | 0% | 12% | 0% | 0% | 0% | 2% | – | – | – | – | – | – | – | – | – | –
8 | O=C(Nc1n[nH]c2cc(-c3cccc(F)c3)ccc12)C1CC1 [SB-735464] | 0% | 23% | 0% | 4% | 28% | 0% | 36% | 22% | 0% | 0% | – | – | – | – | – | – | – | – | – | –
9 | NS(=O)(=O)c1cccc(-c2ccc3nccc(-c4cccc(S(N)(=O)=O)c4)c3c2)c1 [GW867253] | 78% | 12% | 0% | 0% | 7% | 0% | 0% | 0% | 0% | 0% | – | – | – | – | – | – | – | – | – | –
10 | COc1ccc(CNC(=O)NC2CCN(c3ccnc(Nc4ccc(OC)cc4)n3)C2)cc1 (stereo not drawn) [GSK1379727] | 0% | 32% | 9% | 7% | 4% | 0% | 44% | 63% | 0% | 0% | – | – | – | – | – | – | – | – | – | –
11 | NCC(NC(=O)c1cc(-c2cn[nH]c2)c(-c2ccnc3[nH]ccc23)s1)c1ccccc1.O=C(O)C(F)(F)F.O=C(O)C(F)(F)F (stereo not drawn) [GSK1325775] | 59% | 0% | 0% | 0% | 6% | 9% | 21% | 24% | 15% | 0% | – | – | – | – | – | – | – | – | – | –
12 | O=C(Nc1cccc(-c2nn3ncccc3c2-c2ccnc(Nc3cccc(C(F)(F)F)c3)n2)c1)c1c(F)cccc1F [GSK299495] | 0% | 20% | 2% | 24% | 15% | 0% | 44% | 27% | 0% | 15% | – | – | – | – | – | – | – | – | – | –
13 | Cc1c2ccc(N(C)c3ccnc(Nc4cccc(S(N)(=O)=O)c4)n3)cc2nn1Cc1ccccc1.Cl.Cl [GW787226] | 0% | 0% | 0% | 6% | 0% | 0% | 0% | 0% | 0% | 0% | – | – | – | – | – | – | – | – | – | –
14 | CC(C)(C)n1cnc2c(N)ncnc21 [SKF-97359] | 15% | 100% | 0% | 12% | 0% | 25% | 40% | 0% | 0% | 0% | – | – | – | – | – | – | – | – | – | –
15 | Cl.Cl.Cl.Fc1ccc(-c2ncn(C3CCNCC3)c2-c2ccnc(Nc3ccccc3)n2)cc1 [SB-238039] | – | 100% | 0% | – | – | 0% | – | – | – | – | 44% and 8% | 0% and 24% | 30% and 0% | 26% and 0% | 30% and 0% | 95.6% and 93.7% | 94.1% and 88% | – | – | –
16 | Cn1cc(-c2ccc3c(c2)CCN3C(=O)Cc2ccccc2Cl)c2c(N)ncnc21 [GSK2608885] | 0% | 0% | 0% | 0% | 0% | 17% | 6% | 25% | 32% | 84% | – | – | – | – | – | – | – | – | – | –
17 | Cc1cccc(Cn2ccn3c(=O)cc(N4CCOCC4)nc23)c1 [GSK2297542] | 94.6% | 0% | 22% | 22% | 9% | 6% | 12% | 8% | 20% | 0% | – | – | – | – | – | – | – | – | – | –

Row | SMILES | %Inh (VPS34) | %Inh (VRK2) | %Inh (WEE1) | %Inh (WEE2) | %Inh (WNK1) | %Inh (WNK2) | %Inh (WNK3) | %Inh (WNK4) | %Inh (YANK1) | %Inh (YANK2) | %Inh (VPS34; 1 µM) | %Inh (WEE2; 1 µM) | %Inh (WNK1; 1 µM) | %Inh (WNK3; 1 µM) | %Inh (WNK4; 1 µM) | %Inh (YANK1; 1 µM) | %Inh (YANK2; 1 µM) | %Inh (VRK2; 1 µM) | %Inh (WEE1; 1 µM) | %Inh (WNK2; 1 µM)
18 | O=C(c1ccc(-c2cc(-c3c[nH]nc3-c3ccccn3)ccn2)cc1)N1CCOCC1 [GW812171] | 9% | 23% | 0% | 0% | 2% | 9% | 4% | 0% | 0% | 63% | – | – | – | – | – | – | – | – | – | –
19 | Cc1ccc(C(=O)NCC(N)=O)cc1-n1c(C)cc(OCc2ccc(F)cc2F)c(Br)c1=O | 0% | 0% | 3% | 17% | 0% | 5% | 0% | 0% | 0% | 10% | – | – | – | – | – | – | – | – | – | –
20 | Nc1nc(-c2ccc3c(N)n[nH]c3c2)cc(N2CCCC2)n1 [GSK2227430] | 0% | 0% | 35% | 0% | 0% | 0% | 8% | 0% | 0% | 0% | – | – | – | – | – | – | – | – | – | –
21 | O=C(NCCNc1ccnc(Nc2ccc(F)cc2)n1)Nc1ccccc1F [GSK1379880] | 0% | 0% | 13% | 3% | 0% | 0% | 4% | 41% | 2% | 0% | – | – | – | – | – | – | – | – | – | –
22 | CCn1cnc2c(N)ncnc21 [GW345098] | 1% | 0% | 2% | 14% | 0% | 0% | 0% | 0% | 0% | 0% | – | – | – | – | – | – | – | – | – | –
23 | CSc1ccc(-c2cc3ncnc(SCC(=O)O)c3s2)cc1 | 31% | 0% | 0% | 15% | 0% | 0% | 0% | 0% | 0% | 0% | – | – | – | – | – | – | – | – | – | –
24 | CC(C)(CN)c1nc(-c2ccc(Cl)c(O)c2)c(-c2ccncc2)[nH]1.O=C(O)C(F)(F)F [SB-477794] | – | – | – | 0% | – | – | – | – | – | – | 0% and 48% | – | 16% and 0% | 52% and 39% | 47% and 49% | 95.3% and 93.8% | 93.6% and 94% | 41% and 42% | 8% and 7% | 1% and 9%
25 | COc1ccc(Nc2nccc(N3CCC(NC(=O)Nc4cccc(C(C)=O)c4)C3)n2)cc1 (stereo not drawn) [GSK1379731] | 31% | 95.1% | 6% | 0% | 4% | 6% | 28% | 0% | 0% | 0% | – | – | – | – | – | – | – | – | – | –
26 | NCCNS(=O)(=O)c1ccc(-c2ccnc3[nH]ccc23)cc1 [GSK977617] | – | – | 9% | – | 0% | – | – | – | – | 0% | 90% and 80% | 5% and 15% | – | 8% and 15% | 0% and 5% | 36% and 0% | – | 13% and 7% | – | 7% and 0%
27 | NS(=O)(=O)CCc1cccc(Nc2nccc(-c3c(-c4cccc(NC(=O)c5c(F)cccc5F)c4)nn4ccccc34)n2)c1 [GSK336735] | 0% | 0% | 0% | 0% | 0% | 6% | 18% | 12% | 23% | 77% | – | – | – | – | – | – | – | – | – | –
28 | O=c1cc(N2CCOCC2)nc2n(Cc3cccc(C(F)(F)F)c3)ccn12 [GSK2297543] | 93.9% | 0% | 6% | 10% | 2% | 0% | 19% | 22% | 0% | 0% | – | – | – | – | – | – | – | – | – | –
29 | COc1ccc(COc2cc(-n3cnc4ccccc43)sc2C(N)=O)cc1 [GSK1024304] | 40% | 0% | 0% | 2% | 0% | 0% | 12% | 13% | 6% | 0% | – | – | – | – | – | – | – | – | – | –
30 | CN1c2ccc(NCc3ccc(F)cc3)cc2-c2c(cnn2C)S1(=O)=O | 0% | 0% | 0% | 0% | 42% | 5% | 8% | 0% | 0% | 3% | – | – | – | – | – | – | – | – | – | –
31 | NS(=O)(=O)c1cccc(-c2ccc3ncc(N4CCOCC4)nc3c2)c1 [GSK1535721] | 87% | 8% | 5% | 8% | 0% | 0% | 24% | 16% | 2% | 3% | – | – | – | – | – | – | – | – | – | –
32 | O=c1cc(N2CCOCC2)nc2n(Cc3cccc(Cl)c3Cl)c(C3CC3)nn12 [GSK2358994] | 100% | 0% | 0% | 0% | 0% | 0% | 0% | 0% | 0% | 0% | – | – | – | – | – | – | – | – | – | –
33 | COc1ccc(Nc2ncc(C#N)c(Nc3ccccc3C(N)=O)n2)cc1N1CCN(C)CC1.Cl [GSK1558669] | 43% | 0% | 99.8% | 100% | 66% | 31% | 4% | 0% | 93.5% | 68% | – | – | – | – | – | – | – | – | – | –
